Where “and” joins values, the source holds several entries; their conditions need not be identical. Identical values can stand only once. About 83,000 compounds went through this panel and 20% of them were active in at least one assay; those are over-represented in the sample as a whole.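 Interpretation: 100, growth as untreated; towards 0, rising growth inhibition; 0, no net growth; 0 to -100, cell death. Compounds scoring below 10 were considered active.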 Calls of active or inactive are those of the source.

Test systems include MOLT-4 leukemia; SR leukemia; RPMI-8226 leukemia; OVCAR-8 ovarian; OVCAR-5 ovarian; OVCAR-4 ovarian; SK-OV-3 ovarian; IGROV1 ovarian; OVCAR-3 ovarian; HS 578T breast; NCI/ADR-RES ovarian; T-47D breast; BT-549 breast; MDA-MB-435 melanoma; SW-620 colon; MCF7 breast; HCT-116 colon; HCC-2998 colon; KM12 colon.
Holding throughout (assay): NCI-60 one-dose screen, 48 h (100 = growth as untreated, 0 = no growth, -100 = all killed)
Common to all, as to settings: 10 µM unless noted

As to `CCCCCCCCCCCCCCCC[N+](C)(C)Cc1ccccc1`, the growth was -1.12% (active) and -55.3% (active) in the experiment on MOLT-4 leukemia; 5.4% (active) and -55% (active) in the experiment with SR leukemia; -42.2% (active) and -50.1% (active) in the experiment with RPMI-8226 leukemia; 10.5% (inactive) with OVCAR-8 ovarian; 24.7% (inactive) and -62.5% (active) with OVCAR-5 ovarian; 3.33% (active) and -44.5% (active) in the experiment on OVCAR-4 ovarian. Further, the growth in the experiment on SK-OV-3 ovarian is 31.6% (inactive) and -7.74% (active); with IGROV1 ovarian, -71.5% (active) and -87.3% (active); with OVCAR-3 ovarian it was 1.73% (active) and -74% (active); in the experiment on HS 578T breast it was 8.98% (active) and -27.8% (active); in the experiment with NCI/ADR-RES ovarian, 82.4% (inactive) and 83.6% (inactive); in the experiment on T-47D breast, 7% (active) and -12% (active). For the same compound, the growth in the experiment with BT-549 breast is -0.798% (active) and -75.1% (active); in the experiment on MDA-MB-435 melanoma it was -58.7% (active) and -87.5% (active); in the experiment with SW-620 colon, -6.91% (active) and -62.2% (active); in the experiment on MCF7 breast it was 2.3% (active) and -42.3% (active); in the experiment with HCT-116 colon, -53% (active) and -100% (active); in the experiment with HCC-2998 colon, -56.7% (active) and -49.7% (active). Further, the growth in the experiment with KM12 colon was -81% (active) and -85.4% (active).

Turning to `Cc1cc(N(CCCl)CCCl)ccc1C=Nc1ccc(-c2csc(-c3ccccc3)n2)cc1`, the growth in the experiment with MOLT-4 leukemia is 22.5% (inactive); in the experiment with SR leukemia it was 31.4% (inactive); with RPMI-8226 leukemia, 77.3% (inactive); with OVCAR-8 ovarian it was 91.3% (inactive); with OVCAR-5 ovarian it was 120% (inactive); in the experiment on OVCAR-4 ovarian, 89.6% (inactive). In addition, the growth in the experiment on SK-OV-3 ovarian is 71.6% (inactive); in the experiment with IGROV1 ovarian it was 93.2% (inactive); in the experiment on OVCAR-3 ovarian it was 89.7% (inactive); in the experiment on HS 578T breast it was 107% (inactive); in the experiment with NCI/ADR-RES ovarian, 82.4% (inactive); in the experiment with T-47D breast it was 57.8% (inactive). Moreover, the growth with BT-549 breast is 67.2% (inactive); with MDA-MB-435 melanoma it was 95.2% (inactive); with SW-620 colon, 83.1% (inactive); with MCF7 breast it was 48% (inactive); in the experiment with HCT-116 colon, 89.8% (inactive); with HCC-2998 colon, 94.2% (inactive).

In the case of `Cc1cc(N(CCCl)CCCl)ccc1/C=N\NC(=O)c1cccnc1`, the growth with MOLT-4 leukemia is 49.6% (inactive) and 60.5% (inactive); with SR leukemia, 23.4% (inactive) and 54.5% (inactive); with RPMI-8226 leukemia, 85.7% (inactive) and 86.1% (inactive); in the experiment on OVCAR-8 ovarian it was 88.4% (inactive) and 80.2% (inactive); in the experiment on OVCAR-5 ovarian, 33.9% (inactive) and 74% (inactive); with OVCAR-4 ovarian, 93.2% (inactive) and 80.5% (inactive). Further, the growth with SK-OV-3 ovarian was 74.2% (inactive) and 102% (inactive); with IGROV1 ovarian, 79.9% (inactive) and 82.6% (inactive); in the experiment with OVCAR-3 ovarian, 104% (inactive) and 101% (inactive); in the experiment with HS 578T breast, 98.3% (inactive) and 103% (inactive); with NCI/ADR-RES ovarian, 81.6% (inactive) and 82.4% (inactive); in the experiment with T-47D breast it was 57.5% (inactive) and 60.7% (inactive). Further, the growth with BT-549 breast is 86% (inactive) and 78.8% (inactive); with MDA-MB-435 melanoma, 91.3% (inactive) and 88.1% (inactive); with SW-620 colon, 91.4% (inactive); with MCF7 breast, 50.4% (inactive) and 59.7% (inactive); with HCT-116 colon, 84% (inactive) and 79.2% (inactive); with HCC-2998 colon it was 97.1% (inactive) and 102% (inactive).

As to `O=C(NC(Cl)=C(Cl)Cl)P(=O)(c1ccccc1)c1ccccc1`, the growth in the experiment on MOLT-4 leukemia is 87.1% (inactive); in the experiment with SR leukemia, 88.3% (inactive); with RPMI-8226 leukemia, 101% (inactive); in the experiment on OVCAR-8 ovarian it was 126% (inactive); with OVCAR-5 ovarian, 105% (inactive); in the experiment with OVCAR-4 ovarian, 101% (inactive). Moreover, the growth in the experiment with SK-OV-3 ovarian was 107% (inactive); in the experiment on IGROV1 ovarian it was 95% (inactive); in the experiment with OVCAR-3 ovarian, 115% (inactive); with HS 578T breast it was 113% (inactive); in the experiment with NCI/ADR-RES ovarian, 107% (inactive); in the experiment with T-47D breast it was 105% (inactive). Also, the growth is 109% (inactive) in the experiment with BT-549 breast; 92% (inactive) in the experiment with MDA-MB-435 melanoma; 112% (inactive) in the experiment on SW-620 colon; 97.3% (inactive) with MCF7 breast; 106% (inactive) in the experiment on HCT-116 colon; 114% (inactive) in the experiment with HCC-2998 colon.

Consider `C=CCOC(=O)C(Br)CC` (stereo not drawn), for which the growth was 102% (inactive) in the experiment on MOLT-4 leukemia; 100% (inactive) in the experiment with SR leukemia; 112% (inactive) with RPMI-8226 leukemia; 106% (inactive) with OVCAR-8 ovarian; 113% (inactive) in the experiment on OVCAR-5 ovarian; 108% (inactive) in the experiment on OVCAR-4 ovarian. The growth is 105% (inactive) with SK-OV-3 ovarian; 115% (inactive) with IGROV1 ovarian; 105% (inactive) in the experiment on OVCAR-3 ovarian; 104% (inactive) with HS 578T breast; 107% (inactive) in the experiment with NCI/ADR-RES ovarian; 95.8% (inactive) in the experiment on T-47D breast. The growth in the experiment on BT-549 breast is 111% (inactive); in the experiment with MDA-MB-435 melanoma, 109% (inactive); in the experiment on SW-620 colon, 104% (inactive); with MCF7 breast, 103% (inactive); in the experiment on HCT-116 colon, 104% (inactive); with HCC-2998 colon, 101% (inactive).

For the compound `O=c1[nH]c(=O)[nH]c(=O)[nH]1`, the growth was 80.8% (inactive) in the experiment on MOLT-4 leukemia; 104% (inactive) in the experiment on SR leukemia; 60.1% (inactive) in the experiment on RPMI-8226 leukemia; 106% (inactive) in the experiment with OVCAR-8 ovarian; 103% (inactive) with OVCAR-5 ovarian; 119% (inactive) in the experiment on OVCAR-4 ovarian. Besides, the growth is 110% (inactive) in the experiment on SK-OV-3 ovarian; 68.2% (inactive) in the experiment on IGROV1 ovarian; 119% (inactive) with OVCAR-3 ovarian; 95.7% (inactive) with HS 578T breast; 102% (inactive) with NCI/ADR-RES ovarian; 102% (inactive) in the experiment with T-47D breast. For the same compound, the growth was 145% (inactive) with BT-549 breast; 114% (inactive) with MDA-MB-435 melanoma; 108% (inactive) in the experiment with SW-620 colon; 97.1% (inactive) in the experiment with MCF7 breast; 97.2% (inactive) in the experiment on HCT-116 colon; 117% (inactive) in the experiment with HCC-2998 colon.

With `ClCc1ccc(Cl)c(Cl)c1`, the growth in the experiment on MOLT-4 leukemia is 105% (inactive); with SR leukemia, 101% (inactive); with RPMI-8226 leukemia it was 109% (inactive); with OVCAR-8 ovarian it was 104% (inactive); with OVCAR-5 ovarian it was 98.7% (inactive); in the experiment on OVCAR-4 ovarian, 106% (inactive). Moreover, the growth was 106% (inactive) in the experiment on SK-OV-3 ovarian; 94.7% (inactive) in the experiment with IGROV1 ovarian; 114% (inactive) in the experiment with OVCAR-3 ovarian; 103% (inactive) in the experiment with HS 578T breast; 106% (inactive) in the experiment on NCI/ADR-RES ovarian; 106% (inactive) with T-47D breast. Moreover, the growth in the experiment on BT-549 breast is 104% (inactive); in the experiment with MDA-MB-435 melanoma, 106% (inactive); in the experiment with SW-620 colon it was 97% (inactive); with MCF7 breast, 97.2% (inactive); with HCT-116 colon, 96.1% (inactive); with HCC-2998 colon it was 103% (inactive). Moreover, the growth in the experiment on KM12 colon was 104% (inactive).
